Shown are actives, neighbours in structure and some others; about 6.2% of the full set was active somewhere.
Marburg entry inh: inhibitors of Marburg virus binding or cell entry | Marburg virus pseudotyped entry inhibition, cell reporter | Potency, µM (top dose mostly 37.8 µM), inactives show top-dose activity change, negative = inhibition, actives largely listed as inhibitors | hit rate 1.8% among 300,000 | AID 540276; calls by dose curve; tested in HEK293 cells; further: potency means the concentration at half of the fitted maximal effect
HCMV inh: blocks human cytomegalovirus replication | HFF cells, HCMV-luciferase reporter, 72 h; stronger effect = lower value | activity change, negative = inhibition, % at 57.5 µM | hit rate 4.5% among 410,000 | AID 1259415; in the data active means activity change below about -60%; inconclusive means no clear call, values can overlap the other calls; inactive means above about -39%
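HFF cells seeded 16 h at 37C, treated with compounds, infected with luciferase-reporter HCMV at MOI 1 PFU/cell; luciferase read at 72 h post infection, normalized to buffer-only and Salinomycin controls.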
LASV entry inh: Lassa virus entry inhibition. Lassa virus pseudotype entry inhibition, cell reporter. Potency, µM (doses to about 37.9 µM), without a hit: top-dose activity change, negative = inhibition, most hits filed as inhibitors. hit rate 1.2% among 300,000. AID 540256; calls by dose curve; tested in HEK293 cells; further: potency means the concentration at half of the fitted maximal effect; nearly all actives have a fitted effect of over 50% in size
FMDV inh: foot and mouth disease virus antiviral activity; hit rate 1.2% among 410,000; FMDV antiviral cell-based qHTS; Potency, µM (top dose mostly 57.9 µM), inactives show at the top dose activity change, negative = inhibition, most hits filed as inhibitors; calls by dose curve; tested in HEK293T cells; further: read-out not given here; potency means the concentration at half of the fitted maximal effect; nearly all actives have a fitted effect of over 45% in size
The depositor's hits bear a star; ? = inconclusive; · = not tested or not shown; + = active, no number; ! = a repeat was not active; [ ] = dose if it differs, or a comment. On the % scale 0 is the no-effect control and ±100 the full control effect.

SMILES	Marburg entry inh	HCMV inh	LASV entry inh	FMDV inh
COc1cccc(CN2CCC(N(CCc3ccccc3)Cc3ccccc3)CC2)c1OC	7.9µM*	-64*	?	?
O=C(O)Cn1ncc2ccccc2c1=O	-23%[46.1 µM]	-6	-1%	3%
C[C@]12CCC3C(CCC4=CC(O)CC[C@@]43/C=N/O)C1(O)CCC2C1=CC(=O)OC1 (some centres not stated)	?	-96*	?	-17%
COc1ccc(/C=C/C(=O)C2C(=O)C=C(C)OC2=O)cc1O (configuration not stated)	-21%	-77*	-3%	-9%
COc1ccc(C2c3c(-c4ccccc4O)n[nH]c3C(=O)N2Cc2ccco2)cc1OC (configuration not stated)	-14%[46.1 µM]	-31	?	-3%
Cn1c(-c2cccc(F)c2)nc2c1c(=O)[nH]c(=O)n2Cc1ccccc1	0%[46.1 µM]	31	8.9µM*	1%
COc1cccc(-n2nnnc2S(C)(=O)=O)c1	?	·	8.9µM*	?
O=c1c(-c2ccccc2)coc2c(CN3CCCCC3)c(O)ccc12	·	-25	·	-15%
O=c1[nH]c2ccccc2n1C1CCN(C(c2cccs2)c2nnnn2-c2ccc3c(c2)OCCO3)CC1 (configuration not stated)	·	-80*	·	7%
Cc1ccc(-n2nc(CO)c(C(=O)NCc3cccnc3)n2)cc1C	?	19	?	-9%
COC(=O)[C@H](CC(C)C)NC(=O)Cn1cnc(C(=O)Nc2ccc(C)c(C)c2)n1	·	39	·	37%
Cc1cccc(NC(=O)Cn2c(=O)n(Cc3ccccc3)c(=O)c3oc4ccccc4c32)c1C	·	3	0%[46.1 µM]	-11%
Cc1c(Cl)cccc1-n1ncc(C(=O)Nc2ccc3c(c2)OCCO3)c1C1CCN(C(=O)OC(C)(C)C)CC1	·	-82*	?	-5%
Cc1ccc(-n2ncc3c(N4CCN(CCO)CC4)ncnc32)cc1Cl	·	29	-2%[46.1 µM]	-15%
O=c1n(-c2ccccc2)c(=O)n2n1CC[C@@H]1/C(=N/OC[C@@H](O)COCc3ccco3)[C@H]3O[C@H]3[C@@H](O)[C@@H]12	-23%[14.2 µM]	·	·	·
O=[N+]([O-])c1ccc(C[n+]2ccccc2)cc1	·	-5	·	14%
COc1ccc(-c2nc3ccccn3c2NC2CCCCC2)cc1SC1CCCCC1	·	-99*	·	?
COc1ccccc1OCC(=O)N/N=C/c1cccc2cccnc12	-28%	-4	-18%	-10%
CC(=O)N1CCc2c(sc3c2c(=O)n(-c2ccc(C)cc2)c(=O)n3CC(=O)Nc2ccccc2)C1	?	73	·	30%
Nc1cc2c(cc1Br)[nH]c(=O)c1ccccc12	?	-89*	?	-24%
Cc1ccc(NC(=O)c2cnc3sc(N4CCOCC4)nn3c2=O)cc1N(C)C	7%[46.1 µM]	-2	·	32µM*
COc1cc(-c2nc3ccc(C)cn3c2NCc2ccccc2)ccc1SC1CCCCC1	·	1	·	?
Clc1ccc2nc(-c3ccc(Br)s3)cn2c1	?	6	8.2µM*	-18%
Cc1sc2ncnc(Sc3nnnn3-c3ccc(Cl)cc3)c2c1C	?	53	21µM*	?
CN(CCO)C(=O)c1cn(C2CCCN(Cc3cccc4ccccc34)C2)nn1 (configuration not stated)	·	·	·	-6%
SMILES	Marburg entry inh	HCMV inh	LASV entry inh	FMDV inh
O=c1[nH]c2ccccc2n1C1CCN(C(c2ccccc2OC(F)(F)F)c2nnnn2-c2ccc3c(c2)OCCO3)CC1 (configuration not stated)	·	-106*	·	?
COC(=O)c1cc(NC(=S)NCc2ccc(Cl)cc2)cc(C(=O)OC)c1	-28%	-76*	-26%	?
O=C(O)[C@@H]1C[C@H]1[C@@H](NP(=O)(c1ccccc1)c1ccccc1)c1ccccc1	3%	-99*	14%	-13%
O=C(Cn1c(=O)n(Cc2ccc(C(=O)NCc3ccccc3Cl)cc2)c(=O)c2ccccc21)Nc1ccc(F)cc1	16%[46.1 µM]	4	15%[46.1 µM]	3%
Cc1ccc(N(C)S(=O)(=O)c2ccc(-c3coc(C)n3)cc2)cc1	·	17	-24%[46.1 µM]	-11%
O=C1C(C=Nc2ccc(F)cc2)=C(O)c2ccccc21	9%[46.1 µM]	13	?	-52%
O=C(CSc1nc(-c2cccs2)nc2cc(=O)[nH]n12)Nc1ccc(F)cc1	·	-15	6%[46.1 µM]	?
CCC1CCC2(CC1)NNC(=S)NN2	-26%	-62*	-14%	-29%
O=C(CCS(=O)(=O)c1ccc(Br)s1)Nc1cc(C(F)(F)F)cc(C(F)(F)F)c1	?	-90*	-1%[46.1 µM]	?
CC1(C)CC(=O)c2c(oc3ccc(NS(=O)(=O)c4cccc5cccnc45)cc23)C1	?	?	?	11µM*
Cn1c(SCC(=O)N2CCCc3ccccc32)nnc1-c1ccco1	?	-36	-20%	-8%
O=C1CCCc2oc3ccc(NS(=O)(=O)c4cccc5cccnc45)cc3c21	?	?	-1%	-29%
CN1C(=O)CC(CC(=O)N2CCCCC2CCO)(c2cccc(F)c2)C1=O (configuration not stated)	·	·	·	8%
CCCCn1c(NC(=O)c2ccc(Br)o2)c(C(=O)OCC)c2nc3ccccc3nc21	-7%[46.1 µM]	-71*	-1%	-14%
CCOC(=O)c1c(NC(=O)CN2CCN(S(=O)(=O)c3cc(Cl)ccc3Cl)CC2)sc(C(=O)N(C)C)c1C	·	-90*	·	?
Cc1nn(Cc2ccccc2)c2c1C(c1cccc(Cl)c1)C(C#N)=C(N)O2 (configuration not stated)	?	-60*	-25%	?
CCOc1ccc2[nH]c3c(N4CCc5ccccc5C4)ncnc3c2c1	10µM*	9	?	-51%
COc1ccccc1N1CCN(Cc2cc(=O)oc3cc(C)cc(C)c23)CC1	·	-13	·	-28%
COC(=O)Cn1cc(/C=C/c2cc[n+](C)cc2)c2ccccc21	·	20	·	-10%
Cc1ccc2cc(CNCc3cccc4ccccc34)c(N3CCC(O)CC3)nc2c1	·	·	·	-4%
COc1ccc(Oc2ccc(/C=C/C(=O)c3ccc(O)cc3)cc2[N+](=O)[O-])cc1	?	-98*	13µM*	?
O=[N+]([O-])c1cc(Cl)c(O)c(-[n+]2c(-c3ccccc3)cc(-c3ccccc3)cc2-c2ccccc2)c1	·	-75*	·	-18%
CCCCCCCN(C(=O)CCl)c1cccc(C)c1	3%	-86*	8%	28µM*
CC(=O)Cc1nsc(NC(=O)c2ccccc2)n1	-2%	-64*	18%	49%
CCCc1ccc(C(=O)O/N=C(\N)c2ccccn2)cc1	11µM*	-70*	1.4µM*	14µM*
O=C1NC(=O)N(c2ccc(Cl)cc2)C(=O)/C1=C/c1ccc2c(c1)CCN2Cc1ccccc1Cl	-1%[46.1 µM]	-23	-2%	-4%
Cc1ccccc1NC(=O)Cn1c(=O)n(Cc2ccc3c(c2)OCO3)c(=O)c2ccc(C(=O)NC3CCCCC3)cc21	?	-5	6%[46.1 µM]	-12%
COc1cc(NC(=O)COc2cc(O)c3c(c2)OC(C)(C)CC3=O)cc(OC)c1OC	·	0	·	4µM*
Cc1cc(NC(=O)COC(=O)c2ccc(Cl)cc2)no1	·	16	·	-15%
CN=C(NC#N)NCCSCc1csc(N=C(N)N)n1	·	·	·	-18%

High-throughput results deposited in PubChem by National Center for Advancing Translational Sciences (NCATS).
